Bst PK mod: Pyruvate Kinase; purified pyruvate kinase, luminescence ATP production; ribose 5-phosphate activator present at AC10; hit rate 1.2% among 51,000; Potency, µM; in the data active = potency below about 11 µM; inconclusive = mostly about 12 µM to 25 µM;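 the screen sought inhibitors and activators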;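 also: scaled between full activation by ribose 5 phosphate and full inhibition by luteolin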
FLuc inh: qHTS Assay for Inhibitors of Firefly Luciferase; Luciferin 4-monooxygenase (Photinus pyralis), P08659; purified firefly luciferase, luminescence, 8 min; Potency, µM (highest dose often 57.1 µM), without a hit: top-dose activity change, negative = inhibition, usual class: inhibitors; hit rate 2.2% among 72,000; AID 411, 2009; also: % is scaled to controls: 0 for no effect and ±100 for the full control effect; nearly all actives have a fitted effect of over 40% in size
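Firefly luciferase (PKLight detection mix) with 10 uM ATP in pH 7.2 imidazole buffer (KCl, MgCl2, Tween 20, BSA). Compounds tested across a concentration series (qHTS). Luminescence read after 8 min at ambient temperature.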
ERK AVP block: qHTS Assay for Inhibitors of the ERK Signaling Pathway using a Homogeneous Screening Assay | HEK293-V1b, vasopressin-stimulated pERK AlphaScreen | Potency, µM (series often up to 57.5 µM), without a hit: at the highest dose activity, negative = inhibition, hits mostly inhibitors | hit rate 0.99% among 72,000 | AID 995, 2007; also: % is scaled to controls: 0 for no effect and ±100 for the full control effect; nearly all actives have a fitted effect of over 55% in size
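Overnight-seeded V1b-HEK293 cells in 1% FBS got compound, then vasopressin (25 nM final, 5 min, 37C), then lysis buffer. AlphaScreen detection of phospho-ERK; activity normalized to basal and full-stimulation controls.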
HEK293 cAMP cs: qHTS Assay for Agonists of the Thyroid Stimulating Hormone Receptor: Activators of Intracellular cAMP Concentrations in Parental HEK 293; parental HEK293 CNG cAMP sensor, membrane potential fluorescence; Potency, µM (highest dose often 57.1 µM), inactives show top-dose activation, most hits filed as activators; hit rate 2.5% among 73,000; also: % of control where 0% means no effect; nearly all actives have a fitted effect of over 55% in size
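Parental HEK 293 cells stably expressing a modified CNG channel (no TSHR) report cAMP rise as membrane depolarization. Membrane potential dye with 100 uM RO 20-1724 was loaded for 60 min at room temperature, then compound added for 30 min; fluorescence read at 590 nm.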
TSHR ag: qHTS Assay for Agonists of the Thyroid Stimulating Hormone Receptor | HEK293-CNG-TSHR cells (CNG channel as cAMP sensor), membrane potential dye, cAMP | Potency, µM (doses to about 57.1 µM), inactives show top-dose activation, hits mostly activators | hit rate 0.48% among 73,000 | AID 926, 2007; active = well fitted activation curve with a large enough effect in the main read-out, with a control signal flat, not every such curve was filed as active; inconclusive = small, poorly fitted or top-dose-only effect, or a change in a side signal; inactive = no such curve, though single readings can be large or run the other way; % of control where 0% means no effect;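 also: the control signal comes from parental cells without the receptor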
Target sequence (P16473 whole entry, looked up): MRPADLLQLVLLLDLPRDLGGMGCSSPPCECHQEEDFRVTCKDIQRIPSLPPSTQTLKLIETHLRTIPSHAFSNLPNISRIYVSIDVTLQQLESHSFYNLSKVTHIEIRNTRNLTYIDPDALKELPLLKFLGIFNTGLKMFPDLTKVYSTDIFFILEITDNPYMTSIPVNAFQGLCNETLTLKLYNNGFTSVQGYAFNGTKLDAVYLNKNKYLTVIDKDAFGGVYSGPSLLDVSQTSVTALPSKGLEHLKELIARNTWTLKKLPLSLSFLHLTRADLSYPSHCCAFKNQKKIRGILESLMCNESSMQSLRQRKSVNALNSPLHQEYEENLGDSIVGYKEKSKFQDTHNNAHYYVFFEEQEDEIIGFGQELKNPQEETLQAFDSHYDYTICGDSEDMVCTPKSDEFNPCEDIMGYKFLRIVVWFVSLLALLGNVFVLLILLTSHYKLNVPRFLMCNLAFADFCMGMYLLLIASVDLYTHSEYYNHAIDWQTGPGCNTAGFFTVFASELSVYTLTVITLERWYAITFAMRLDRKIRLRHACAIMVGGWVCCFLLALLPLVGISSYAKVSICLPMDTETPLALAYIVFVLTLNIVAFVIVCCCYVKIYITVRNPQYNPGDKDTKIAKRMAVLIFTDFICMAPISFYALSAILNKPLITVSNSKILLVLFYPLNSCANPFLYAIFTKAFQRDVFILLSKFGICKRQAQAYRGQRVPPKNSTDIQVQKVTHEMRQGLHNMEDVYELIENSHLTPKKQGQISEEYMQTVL
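HEK 293 cells stably expressing TSHR and a cAMP-gated CNG channel; parental CNG-only cells as counterscreen. Cells preloaded 60 min with membrane potential dye plus 100 uM RO 20-1724, then compound 30 min; fluorescence read at 590 nm.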
GBA activity: Glucocerebrosidase | Lysosomal acid glucosylceramidase (Homo sapiens), P04062 | purified enzyme, resorufin glucoside fluorescence (screen aimed at inhibitors), 20 min | Potency, µM | hit rate 1.1% among 48,000; in the data active = potency below about 15 µM; inconclusive = mostly about 16 µM to 33 µM;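 also: the screen sought inhibitors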
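Compounds titrated against 0.2 nM normal enzyme, 30 uM resorufin beta-D-glucopyranoside substrate, citrate/phosphate buffer with taurocholate and tween-20, pH 5.9. Reaction ran 20 min at room temperature; fluorescence (Ex 548/Em 600) gave AC50.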
* hit, by the source's call; i = inactive; ? = inconclusive; nt = no result shown; [ ] = remark or other dose. A selection: hits, their analogues and other compounds. The true share with any hit is near 6.1%. Unless noted, calls follow the shape of the dose curve; as a rule, active = well fitted curve in the direction sought with a large enough effect; inconclusive = small, poorly fitted or top-dose-only effect, or another doubt; inactive = no such curve, though single readings can be large; an effect the other way counts as inactive or inconclusive. Potency is read from the fitted curve at half-maximal effect.

SMILES | Bst PK mod | FLuc inh | ERK AVP block | HEK293 cAMP cs | TSHR ag | GBA activity
CCN(CC(=O)Nc1ccc2c(c1)OCCO2)CC(=O)Nc1cc(C)on1 | >57 | 1% | -23% | -4% | 9% | >77
CC(C)c1cc(C(=O)Nc2ccc3c(c2)OCO3)no1 | nt | 7.9µM* | -6% | 8% | 13% | nt
c1ccc(-c2oc3ncnc(NCCCn4ccnc4)c3c2-c2ccccc2)cc1 | >57 | 0% | 25µM* | ? | ? | ?
COc1ccc2nc(NC(=O)C3CCN(S(=O)(=O)c4cccc5nsnc45)CC3)sc2c1 | 3* | -2% | 6% | -12% | 20% | >77
COc1ccc(OC)c(NC(=O)c2ccc(CN3CCOCC3)cc2)c1 | nt | -10% | -12% | 3% | 0% | nt
O=C(OCc1csc(-c2ccccc2)n1)c1cccs1 | ? | 13µM* | 48% | ? | ? | >77
C=CCSc1nc2c(c(=O)n(C)c(=O)n2C)n1CC | >57 | 1% | -16% | -4% | 8% | >77
O=C(Nc1ccc2c(c1)OCCO2)c1ccc2nccnc2c1 | ? | 10µM* | -5% | -15% | -2% | >77
CCCN1Cc2cccc(C(=O)Nc3ccc4c(c3)OCCO4)c2C1=O | nt | 13µM* | ? | -3% | 3% | nt
O=C(O)c1ccc(S(=O)(=O)c2ccc3c(c2)C(=O)N(CC2CCCO2)C3=O)cc1 (stereo not given) | nt | -2% | -9% | 20µM* | ? | nt
COc1ccc(Oc2nc(C)nc3c2oc2ccccc23)cc1 | nt | 5% | -28% | 25µM* | ? | >77
CN(C)c1nc(N)nc(CSc2nc3cc(Cl)ccc3o2)n1 | >57 | 1% | -18% | 13% | 17% | >77
C=CC[C@@H]1C=C[C@@H](O/N=C\[C@@H](NS(=O)(=O)c2ccc(C)cc2)[C@H](C)/C=C\CC(=O)OC)[C@@H](CO)O1 | nt | 0%[11.4 µM] | 8%[11.5 µM] | -1%[11.4 µM] | -3%[11.4 µM] | nt
NS(=O)(=O)c1ccc(N=Nc2nc3[nH]cnc(=S)c3[nH]2)cc1 | nt | 0%[11.4 µM] | 14%[11.5 µM] | -4%[11.4 µM] | -1%[11.4 µM] | nt
c1ccc(-c2cc(-c3nc(-c4cccnc4)no3)c3ccccc3n2)cc1 | nt | 3% | -28% | -2% | 1% | nt
CCCN1C(=O)c2ccc(C(=O)NCc3ccco3)cc2C1=O | >57 | 3% | -18% | 3% | -5% | >77
O=C(c1cnccn1)N1CCC2(CC1)CCN(c1ccccc1)CC2 | nt | 0%[11.4 µM] | 20% | -4% | 0% | nt
CN(C)c1ccc(-c2nccc(Nc3ccc(F)cc3)n2)cc1 | nt | -9%[2.29 µM] | ? | -12% | 0% | nt
COC(=O)[C@@]1(Cc2ccc(OC)cc2)[C@H]2c3cc(C(=O)N4CCCC4)n(Cc4nc5ccccc5[nH]4)c3C[C@H]2CN1C(=O)c1ccccc1 | nt | nt | -14% | ? | ? | nt
O=c1c(-c2ccc(Cl)cc2)nc2cnc(N3CCOCC3)nc2n1C[C@H]1CCCO1 | nt | 2%[11.4 µM] | 7% | 7% | -6% | nt
O=C1CCC(c2ccccc2)=NN1c1nc2ccccc2s1 | nt | -4%[11.4 µM] | 11%[11.5 µM] | 3%[11.4 µM] | 3%[11.4 µM] | nt
COc1ccc(Cl)cc1C(=O)Nc1ccc(NC(=O)c2ccco2)cc1 | nt | 2% | -27% | -2% | 20% | nt
CCCOC(=O)c1ccc(Nc2cc(C)nc3ncnn23)cc1 | 11* | 1% | -17% | 22% | 1% | >77
CCc1nc2ccccc2c(C(=O)OC2CCOC2=O)c1C (stereo not given) | >57 | 3% | -29% | 9% | 8% | ?
CCOC(=O)CCCCC1=CC2=CC(=O)C(C)(O)C(=O)C2=CO1 (stereo not given) | nt | nt | 2%[11.5 µM] | -1%[11.4 µM] | -6%[11.4 µM] | nt
CCn1c(COc2ccccc2C)nnc1SCC(=O)O | >57 | 2% | -7% | 8% | -3% | >77
